# The panel holds about 83,000 compounds, 20% with a hit somewhere; the sample as a whole holds those more often.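 Note: values are percent growth. 100 is the growth of untreated cells, values between 100 and 0 indicate rising inhibition; between -100 and 0 indicates cell death.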 A number with no mark means an inactive call. Calls of active or inactive are those of the source. The calls were made as follows: active = growth percent below 10; inactive = the rest.
# Experiments:
# Experiment in all cases: NCI-60 one-dose screen, 48 h (100 = growth as untreated, 0 = no growth, -100 = all killed)
# IGROV1 ovarian = system: IGROV1 ovarian
# OVCAR-3 ovarian = system: OVCAR-3 ovarian
# HS 578T breast = system: HS 578T breast
# NCI/ADR-RES ovarian = system: NCI/ADR-RES ovarian
# SK-MEL-2 melanoma = system: SK-MEL-2 melanoma
# EKVX NSCLC = system: EKVX NSCLC
# SN12C renal = system: SN12C renal
# UO-31 renal = system: UO-31 renal
# TK-10 renal = system: TK-10 renal
# ACHN renal = settings: 10 µM unless noted
# CAKI-1 renal = settings: 10 µM unless noted
# A498 renal = system: A498 renal
# CCRF-CEM leukemia = system: CCRF-CEM leukemia
# MOLT-4 leukemia = system: MOLT-4 leukemia
# SR leukemia = system: SR leukemia
# RPMI-8226 leukemia = system: RPMI-8226 leukemia
# OVCAR-8 ovarian = system: OVCAR-8 ovarian
# OVCAR-5 ovarian = system: OVCAR-5 ovarian
# OVCAR-4 ovarian = system: OVCAR-4 ovarian
# SK-OV-3 ovarian = system: SK-OV-3 ovarian
structure (smiles),measurement,setting,value
COc1ccc(C(=O)/C=C/c2ccc(OCc3cccc(C(F)(F)F)c3)c(OC)c2)cc1OC,growth,IGROV1 ovarian; 100 µM,5.18% (active)
same,growth,OVCAR-3 ovarian; 10 µM,79.8%
same,growth,OVCAR-3 ovarian; 100 µM,-10.3% (active)
same,growth,HS 578T breast; 10 µM,98.2%
same,growth,HS 578T breast; 100 µM,11.6%
same,growth,NCI/ADR-RES ovarian; 10 µM,71.4%
same,growth,NCI/ADR-RES ovarian; 100 µM,-6.47% (active)
CCNC(=O)Oc1ccc(/C(=C(/C)Cc2ccc(OC)cc2)c2ccc(OCCN(CC)CC)cc2)cc1,growth,SK-MEL-2 melanoma; 10 µM unless noted,86.5%
same,growth,EKVX NSCLC; 10 µM unless noted,69.6%
same,growth,SN12C renal; 10 µM unless noted,68.6%
same,growth,UO-31 renal; 10 µM unless noted,43.1%
same,growth,TK-10 renal; 10 µM unless noted,65.9%
same,growth,ACHN renal,81.5%
same,growth,CAKI-1 renal,61.4%
same,growth,A498 renal; 10 µM unless noted,80%
same,growth,CCRF-CEM leukemia; 10 µM unless noted,35.6%
same,growth,MOLT-4 leukemia; 10 µM unless noted,14.7%
same,growth,SR leukemia; 10 µM unless noted,-55.3% (active)
same,growth,RPMI-8226 leukemia; 10 µM unless noted,-14.8% (active)
same,growth,OVCAR-8 ovarian; 10 µM unless noted,74.8%
same,growth,OVCAR-5 ovarian; 10 µM unless noted,89.9%
same,growth,OVCAR-4 ovarian; 10 µM unless noted,69.4%
same,growth,SK-OV-3 ovarian; 10 µM unless noted,88.6%
same,growth,IGROV1 ovarian; 10 µM unless noted,74.7%
same,growth,OVCAR-3 ovarian; 10 µM unless noted,50.7%
same,growth,HS 578T breast; 10 µM unless noted,45.9%
same,growth,NCI/ADR-RES ovarian; 10 µM unless noted,78.1%
COc1nc(=O)n(C2C=CC(=O)O2)cc1F (configuration not stated),growth,SK-MEL-2 melanoma; 10 µM unless noted,106%
same,growth,EKVX NSCLC; 10 µM unless noted,78.4%
same,growth,SN12C renal; 10 µM unless noted,94.8%
same,growth,UO-31 renal; 10 µM unless noted,56.3%
same,growth,TK-10 renal; 10 µM unless noted,61.3%
same,growth,ACHN renal,31.7%
same,growth,CAKI-1 renal,40.1%
same,growth,A498 renal; 10 µM unless noted,97.9%
same,growth,CCRF-CEM leukemia; 10 µM unless noted,48.7%
same,growth,MOLT-4 leukemia; 10 µM unless noted,33.5%
same,growth,SR leukemia; 10 µM unless noted,-19.8% (active)
same,growth,RPMI-8226 leukemia; 10 µM unless noted,70.1%
same,growth,OVCAR-8 ovarian; 10 µM unless noted,46%
same,growth,OVCAR-5 ovarian; 10 µM unless noted,129%
same,growth,OVCAR-4 ovarian; 10 µM unless noted,71.3%
same,growth,SK-OV-3 ovarian; 10 µM unless noted,98.7%
same,growth,IGROV1 ovarian; 10 µM unless noted,116%
same,growth,OVCAR-3 ovarian; 10 µM unless noted,33.8%
same,growth,HS 578T breast; 10 µM unless noted,94.4%
same,growth,NCI/ADR-RES ovarian; 10 µM unless noted,111%
CC(=O)/C=C/c1ccc(OCc2ccc(Cl)cc2)cc1,growth,SK-MEL-2 melanoma; 10 µM,101%
same,growth,SK-MEL-2 melanoma; 100 µM,4.19% (active)
same,growth,EKVX NSCLC; 10 µM,116%
same,growth,EKVX NSCLC; 100 µM,28.8%
same,growth,SN12C renal; 10 µM,102%
same,growth,SN12C renal; 100 µM,48.6%
same,growth,UO-31 renal; 10 µM,91.4%
same,growth,UO-31 renal; 100 µM,21%
same,growth,TK-10 renal; 10 µM,77.6%
same,growth,TK-10 renal; 100 µM,27.9%
same,growth,ACHN renal,109%
same,growth,A498 renal; 10 µM,82.6%
same,growth,A498 renal; 100 µM,12.1%
same,growth,CCRF-CEM leukemia; 10 µM,86.8%
same,growth,CCRF-CEM leukemia; 100 µM,41.2%
same,growth,MOLT-4 leukemia; 10 µM,92.8%
same,growth,MOLT-4 leukemia; 100 µM,16.7%
same,growth,SR leukemia; 10 µM,98%
same,growth,SR leukemia; 100 µM,30%
same,growth,RPMI-8226 leukemia; 10 µM,87.9%
same,growth,RPMI-8226 leukemia; 100 µM,24.2%
same,growth,OVCAR-8 ovarian; 10 µM,90.1%
same,growth,OVCAR-8 ovarian; 100 µM,34.4%
same,growth,OVCAR-5 ovarian; 10 µM,109%
same,growth,OVCAR-5 ovarian; 100 µM,75%
same,growth,OVCAR-4 ovarian; 10 µM,101%
same,growth,OVCAR-4 ovarian; 100 µM,43.4%
same,growth,SK-OV-3 ovarian; 10 µM,110%
same,growth,SK-OV-3 ovarian; 100 µM,38.8%
same,growth,IGROV1 ovarian; 10 µM,106%
same,growth,IGROV1 ovarian; 100 µM,61.4%
same,growth,OVCAR-3 ovarian; 10 µM,102%
same,growth,OVCAR-3 ovarian; 100 µM,50.7%
same,growth,HS 578T breast; 10 µM,97.3%
same,growth,HS 578T breast; 100 µM,51.9%
same,growth,NCI/ADR-RES ovarian; 10 µM,96.5%
same,growth,NCI/ADR-RES ovarian; 100 µM,18%
CCN(Cc1ccccc1)c1ccc(/C=C2\COc3ccccc3C2=O)cc1,growth,SK-MEL-2 melanoma; 10 µM,102%
same,growth,SK-MEL-2 melanoma; 100 µM,21.8%
same,growth,EKVX NSCLC; 10 µM,102%
same,growth,EKVX NSCLC; 100 µM,36.9%
same,growth,SN12C renal; 10 µM,94.5%
same,growth,SN12C renal; 100 µM,53.2%
same,growth,UO-31 renal; 10 µM,83.8%
same,growth,UO-31 renal; 100 µM,18.6%
same,growth,TK-10 renal; 10 µM,119%
same,growth,TK-10 renal; 100 µM,53.3%
same,growth,ACHN renal,101%
same,growth,A498 renal; 10 µM,91.3%
same,growth,A498 renal; 100 µM,40.2%
same,growth,CCRF-CEM leukemia; 10 µM,104%
same,growth,CCRF-CEM leukemia; 100 µM,15%
same,growth,MOLT-4 leukemia; 10 µM,78.6%
same,growth,MOLT-4 leukemia; 100 µM,10.5%
same,growth,SR leukemia; 10 µM,67.5%
same,growth,SR leukemia; 100 µM,7.93% (active)
same,growth,RPMI-8226 leukemia; 10 µM,110%
same,growth,RPMI-8226 leukemia; 100 µM,20.5%
same,growth,OVCAR-8 ovarian; 10 µM,95.3%
same,growth,OVCAR-8 ovarian; 100 µM,47.6%
same,growth,OVCAR-5 ovarian; 10 µM,101%
same,growth,OVCAR-5 ovarian; 100 µM,98.7%
same,growth,OVCAR-4 ovarian; 10 µM,102%
same,growth,OVCAR-4 ovarian; 100 µM,52.1%
same,growth,SK-OV-3 ovarian; 10 µM,89.4%
same,growth,SK-OV-3 ovarian; 100 µM,65.2%
same,growth,IGROV1 ovarian; 10 µM,99.1%
same,growth,IGROV1 ovarian; 100 µM,40.2%
same,growth,OVCAR-3 ovarian; 10 µM,108%
same,growth,OVCAR-3 ovarian; 100 µM,19.1%
same,growth,HS 578T breast; 10 µM,96%
same,growth,HS 578T breast; 100 µM,59.4%
same,growth,NCI/ADR-RES ovarian; 10 µM,101%
same,growth,NCI/ADR-RES ovarian; 100 µM,23.4%
COc1ccc(C(=O)/C=C/c2ccc(OCc3ccc(Cl)cc3)cc2)cc1OC,growth,SK-MEL-2 melanoma; 10 µM,98.3%
same,growth,SK-MEL-2 melanoma; 100 µM,48.5%
same,growth,EKVX NSCLC; 10 µM,109%
same,growth,EKVX NSCLC; 100 µM,29.1%
same,growth,SN12C renal; 10 µM,107%
same,growth,SN12C renal; 100 µM,28.5%
same,growth,UO-31 renal; 10 µM,85.8%
same,growth,UO-31 renal; 100 µM,41.4%
same,growth,TK-10 renal; 10 µM,101%
same,growth,TK-10 renal; 100 µM,0.092% (active)
same,growth,ACHN renal,103%
same,growth,A498 renal; 10 µM,85.5%
same,growth,A498 renal; 100 µM,-33.3% (active)
same,growth,CCRF-CEM leukemia; 10 µM unless noted,73.4% [100 µM]
same,growth,MOLT-4 leukemia; 10 µM,90.4%
same,growth,MOLT-4 leukemia; 100 µM,62.8%
same,growth,SR leukemia; 10 µM,78.2%
same,growth,SR leukemia; 100 µM,43.8%
same,growth,RPMI-8226 leukemia; 10 µM,88.5%
same,growth,RPMI-8226 leukemia; 100 µM,55.8%
same,growth,OVCAR-8 ovarian; 10 µM,92%
same,growth,OVCAR-8 ovarian; 100 µM,-8.35% (active)
same,growth,OVCAR-5 ovarian; 10 µM,103%
same,growth,OVCAR-5 ovarian; 100 µM,135%
same,growth,OVCAR-4 ovarian; 10 µM,86%
same,growth,OVCAR-4 ovarian; 100 µM,-4.25% (active)
same,growth,SK-OV-3 ovarian; 10 µM,120%
same,growth,SK-OV-3 ovarian; 100 µM,7.5% (active)
same,growth,IGROV1 ovarian; 10 µM,105%
same,growth,IGROV1 ovarian; 100 µM,4.98% (active)
same,growth,OVCAR-3 ovarian; 10 µM,104%
same,growth,OVCAR-3 ovarian; 100 µM,-45.2% (active)
same,growth,HS 578T breast; 10 µM,93.5%
same,growth,HS 578T breast; 100 µM,-1.6% (active)
same,growth,NCI/ADR-RES ovarian; 10 µM,91.5%
same,growth,NCI/ADR-RES ovarian; 100 µM,0.0169% (active)

# From PubChem BioAssay (NCI)
